# Source: article PMC11062922 (Nature Chemical Biology, 2023)
# Like-named read-outs stand apart in the source and are kept apart here.
# Tests used:
# Conditions in all cases: read-out: apparent Kd, n = 1
# AXL = test system: AXL
# CAMKK2 = test system: CAMKK2
# CDC7 = test system: CDC7
# CDK4 = test system: CDK4
# DYRK1A = test system: DYRK1A
# ERCC2 = test system: ERCC2
# MAP2K5 = test system: MAP2K5
# MAP4K4 = test system: MAP4K4
# MAPK9 = test system: MAPK9
# PIM3 = test system: PIM3
# PRKCA = test system: PRKCA
# PRKX = test system: PRKX
# RPS6KA3 = test system: RPS6KA3
# [1] = compound concentrations:100 nM and 1000 nM (sheet 'Lestaurtinib' of Supplementary Table 1),run:Lestaurtinib_02443_R3,Plate:MR009
# [2] = compound concentrations:100 nM and 1000 nM (sheet 'Lestaurtinib' of Supplementary Table 1),run:Lestaurtinib_02487_R1,Plate:MR012
# [3] = compound concentrations:100 nM and 1000 nM (sheet 'Lestaurtinib' of Supplementary Table 1),run:Lestaurtinib_02496_R3,Plate:MR013
# [4] = compound concentrations:100 nM and 1000 nM (sheet 'Lestaurtinib' of Supplementary Table 1),run:Lestaurtinib_02572_R1,Plate:MR015
# [5] = compound concentrations:100 nM and 1000 nM (sheet 'Lestaurtinib' of Supplementary Table 1),run:Lestaurtinib_02724_R3,Plate:MR021
# [6] = compound concentrations:100 nM and 1000 nM (sheet 'Lestaurtinib' of Supplementary Table 1),run:Lestaurtinib_02339_R2,Plate:MR001
# [7] = compound concentrations:100 nM and 1000 nM (sheet 'Lestaurtinib' of Supplementary Table 1),run:Lestaurtinib_02437_R3,Plate:MR007
# [8] = compound concentrations:100 nM and 1000 nM (sheet 'Lestaurtinib' of Supplementary Table 1),run:Lestaurtinib_02473_R3,Plate:MR010
# [9] = compound concentrations:100 nM and 1000 nM (sheet 'Lestaurtinib' of Supplementary Table 1),run:Lestaurtinib_02496_R2,Plate:MR013
# [10] = compound concentrations:100 nM and 1000 nM (sheet 'Lestaurtinib' of Supplementary Table 1),run:Lestaurtinib_02381_R2,Plate:MR004
# [11] = compound concentrations:100 nM and 1000 nM (sheet 'Lestaurtinib' of Supplementary Table 1),run:Lestaurtinib_02748_R3,Plate:MR024
# [12] = compound concentrations:100 nM and 1000 nM (sheet 'Lestaurtinib' of Supplementary Table 1),run:Lestaurtinib_02752_R2,Plate:MR025
# [13] = compound concentrations:100 nM and 1000 nM (sheet 'Lestaurtinib' of Supplementary Table 1),run:Lestaurtinib_02896_R1,Plate:MR030
# [14] = compound concentrations:100 nM and 1000 nM (sheet 'Lestaurtinib' of Supplementary Table 1),run:Lestaurtinib_03260_R2,Plate:MR033
# [15] = compound concentrations:100 nM and 1000 nM (sheet 'Lestaurtinib' of Supplementary Table 1),run:Lestaurtinib_02438_R1,Plate:MR008
# [16] = compound concentrations:100 nM and 1000 nM (sheet 'Lestaurtinib' of Supplementary Table 1),run:Lestaurtinib_02443_R2,Plate:MR009
# [17] = compound concentrations:100 nM and 1000 nM (sheet 'Lestaurtinib' of Supplementary Table 1),run:Lestaurtinib_02482_R3,Plate:MR011
# [18] = compound concentrations:100 nM and 1000 nM (sheet 'Lestaurtinib' of Supplementary Table 1),run:Lestaurtinib_02381_R3,Plate:MR004
# [19] = compound concentrations:100 nM and 1000 nM (sheet 'Lestaurtinib' of Supplementary Table 1),run:Lestaurtinib_02566_R1,Plate:MR014
# [20] = compound concentrations:100 nM and 1000 nM (sheet 'Lestaurtinib' of Supplementary Table 1),run:Lestaurtinib_02766_R1,Plate:MR027
# [21] = compound concentrations:100 nM and 1000 nM (sheet 'Lestaurtinib' of Supplementary Table 1),run:Lestaurtinib_02381_R1,Plate:MR004
# [22] = compound concentrations:100 nM and 1000 nM (sheet 'Lestaurtinib' of Supplementary Table 1),run:Lestaurtinib_02473_R2,Plate:MR010
# [23] = compound concentrations:100 nM and 1000 nM (sheet 'Lestaurtinib' of Supplementary Table 1),run:Lestaurtinib_02724_R1,Plate:MR021
# [24] = compound concentrations:100 nM and 1000 nM (sheet 'Lestaurtinib' of Supplementary Table 1),run:Lestaurtinib_02748_R1,Plate:MR024
substance,measurement,setting,value
Lestaurtinib,potency estimated from few doses,AXL; [1],2130 nM
same,potency estimated from few doses,AXL; [2],600 nM
same,potency estimated from few doses,AXL; [3],2230 nM
same,potency estimated from few doses,AXL; [4],1420 nM
same,potency estimated from few doses,AXL; [5],1340 nM
same,potency estimated from few doses,CAMKK2; [6],1820 nM
same,potency estimated from few doses,CAMKK2; [7],149 nM
same,potency estimated from few doses,CAMKK2; [8],1930 nM
same,potency estimated from few doses,CAMKK2; [2],596 nM
same,potency estimated from few doses,CAMKK2; [9],2180 nM
same,potency estimated from few doses,"CAMKK2; compound concentrations:100 nM and 1000 nM (sheet 'Lestaurtinib' of Supplementary Table 1),run:Lestaurtinib_02566_R2,Plate:MR014",1960 nM
same,potency estimated from few doses,CAMKK2; [4],1810 nM
same,potency estimated from few doses,"CDC7; compound concentrations:100 nM and 1000 nM (sheet 'Lestaurtinib' of Supplementary Table 1),run:Lestaurtinib_02367_R1,Plate:MR003",1400 nM
same,potency estimated from few doses,"CDC7; compound concentrations:100 nM and 1000 nM (sheet 'Lestaurtinib' of Supplementary Table 1),run:Lestaurtinib_02367_R3,Plate:MR003",1000 nM
same,potency estimated from few doses,CDC7; [10],1530 nM
same,potency estimated from few doses,CDC7; [8],2080 nM
same,potency estimated from few doses,CDC7; [11],1650 nM
same,potency estimated from few doses,"CDC7; compound concentrations:100 nM and 1000 nM (sheet 'Lestaurtinib' of Supplementary Table 1),run:Lestaurtinib_02752_R1,Plate:MR025",1240 nM
same,potency estimated from few doses,CDC7; [12],1760 nM
same,potency estimated from few doses,"CDC7; compound concentrations:100 nM and 1000 nM (sheet 'Lestaurtinib' of Supplementary Table 1),run:Lestaurtinib_02795_R3,Plate:MR022",1510 nM
same,potency estimated from few doses,CDC7; [13],591 nM
same,potency estimated from few doses,"CDC7; compound concentrations:100 nM and 1000 nM (sheet 'Lestaurtinib' of Supplementary Table 1),run:Lestaurtinib_02896_R2,Plate:MR030",1330 nM
same,potency estimated from few doses,CDC7; [14],1690 nM
same,potency estimated from few doses,"CDK4; compound concentrations:100 nM and 1000 nM (sheet 'Lestaurtinib' of Supplementary Table 1),run:Lestaurtinib_02367_R2,Plate:MR003",2190 nM
same,potency estimated from few doses,"CDK4; compound concentrations:100 nM and 1000 nM (sheet 'Lestaurtinib' of Supplementary Table 1),run:Lestaurtinib_02407_R2,Plate:MR005",1650 nM
same,potency estimated from few doses,CDK4; [15],2240 nM
same,potency estimated from few doses,"CDK4; compound concentrations:100 nM and 1000 nM (sheet 'Lestaurtinib' of Supplementary Table 1),run:Lestaurtinib_02438_R3,Plate:MR008",2250 nM
same,potency estimated from few doses,CDK4; [16],2230 nM
same,potency estimated from few doses,CDK4; [17],2220 nM
same,potency estimated from few doses,"CDK4; compound concentrations:100 nM and 1000 nM (sheet 'Lestaurtinib' of Supplementary Table 1),run:Lestaurtinib_02606_R1,Plate:MR019",1720 nM
same,potency estimated from few doses,CDK4; [5],1990 nM
same,potency estimated from few doses,"CDK4; compound concentrations:100 nM and 1000 nM (sheet 'Lestaurtinib' of Supplementary Table 1),run:Lestaurtinib_02766_R2,Plate:MR027",1370 nM
same,potency estimated from few doses,CDK4; [13],1400 nM
same,potency estimated from few doses,DYRK1A; [6],2310 nM
same,potency estimated from few doses,DYRK1A; [18],820 nM
same,potency estimated from few doses,DYRK1A; [16],1580 nM
same,potency estimated from few doses,DYRK1A; [19],1580 nM
same,potency estimated from few doses,"DYRK1A; compound concentrations:100 nM and 1000 nM (sheet 'Lestaurtinib' of Supplementary Table 1),run:Lestaurtinib_02577_R2,Plate:MR016",1670 nM
same,potency estimated from few doses,DYRK1A; [5],987 nM
same,potency estimated from few doses,DYRK1A; [20],1760 nM
same,potency estimated from few doses,DYRK1A; [13],1690 nM
same,potency estimated from few doses,"DYRK1A; compound concentrations:100 nM and 1000 nM (sheet 'Lestaurtinib' of Supplementary Table 1),run:Lestaurtinib_03172_R3,Plate:MR031",1440 nM
same,potency estimated from few doses,ERCC2; [7],1320 nM
same,potency estimated from few doses,ERCC2; [2],161 nM
same,potency estimated from few doses,ERCC2; [9],1440 nM
same,potency estimated from few doses,ERCC2; [3],1590 nM
same,potency estimated from few doses,"ERCC2; compound concentrations:100 nM and 1000 nM (sheet 'Lestaurtinib' of Supplementary Table 1),run:Lestaurtinib_02572_R2,Plate:MR015",261 nM
same,potency estimated from few doses,"MAP2K5; compound concentrations:100 nM and 1000 nM (sheet 'Lestaurtinib' of Supplementary Table 1),run:Lestaurtinib_02364_R1,Plate:MR002",2240 nM
same,potency estimated from few doses,MAP2K5; [21],1340 nM
same,potency estimated from few doses,MAP2K5; [10],2420 nM
same,potency estimated from few doses,"MAP2K5; compound concentrations:100 nM and 1000 nM (sheet 'Lestaurtinib' of Supplementary Table 1),run:Lestaurtinib_02437_R1,Plate:MR007",2430 nM
same,potency estimated from few doses,MAP2K5; [22],2440 nM
same,potency estimated from few doses,MAP2K5; [17],2350 nM
same,potency estimated from few doses,MAP2K5; [19],1960 nM
same,potency estimated from few doses,MAP2K5; [5],1790 nM
same,potency estimated from few doses,MAP2K5; [11],1820 nM
same,potency estimated from few doses,MAP2K5; [20],2210 nM
same,potency estimated from few doses,MAP4K4; [10],2240 nM
same,potency estimated from few doses,"MAP4K4; compound concentrations:100 nM and 1000 nM (sheet 'Lestaurtinib' of Supplementary Table 1),run:Lestaurtinib_02438_R2,Plate:MR008",1430 nM
same,potency estimated from few doses,MAP4K4; [16],1700 nM
same,potency estimated from few doses,MAP4K4; [22],1820 nM
same,potency estimated from few doses,"MAP4K4; compound concentrations:100 nM and 1000 nM (sheet 'Lestaurtinib' of Supplementary Table 1),run:Lestaurtinib_02482_R2,Plate:MR011",1420 nM
same,potency estimated from few doses,MAPK9; [1],1300 nM
same,potency estimated from few doses,MAPK9; [19],1990 nM
same,potency estimated from few doses,MAPK9; [4],1720 nM
same,potency estimated from few doses,"MAPK9; compound concentrations:100 nM and 1000 nM (sheet 'Lestaurtinib' of Supplementary Table 1),run:Lestaurtinib_02584_R3,Plate:MR017",2260 nM
same,potency estimated from few doses,"MAPK9; compound concentrations:100 nM and 1000 nM (sheet 'Lestaurtinib' of Supplementary Table 1),run:Lestaurtinib_02624_R1,Plate:MR020",1410 nM
same,potency estimated from few doses,MAPK9; [23],2240 nM
same,potency estimated from few doses,"MAPK9; compound concentrations:100 nM and 1000 nM (sheet 'Lestaurtinib' of Supplementary Table 1),run:Lestaurtinib_02752_R3,Plate:MR025",2180 nM
same,potency estimated from few doses,MAPK9; [13],2120 nM
same,potency estimated from few doses,"MAPK9; compound concentrations:100 nM and 1000 nM (sheet 'Lestaurtinib' of Supplementary Table 1),run:Lestaurtinib_03172_R1,Plate:MR031",1900 nM
same,potency estimated from few doses,"MAPK9; compound concentrations:100 nM and 1000 nM (sheet 'Lestaurtinib' of Supplementary Table 1),run:Lestaurtinib_03260_R1,Plate:MR033",1690 nM
same,potency estimated from few doses,PIM3; [24],611 nM
same,potency estimated from few doses,"PIM3; compound concentrations:100 nM and 1000 nM (sheet 'Lestaurtinib' of Supplementary Table 1),run:Lestaurtinib_02748_R2,Plate:MR024",656 nM
same,potency estimated from few doses,PIM3; [11],1430 nM
same,potency estimated from few doses,PIM3; [12],795 nM
same,potency estimated from few doses,PIM3; [14],945 nM
same,potency estimated from few doses,PRKCA; [21],2070 nM
same,potency estimated from few doses,PRKCA; [18],2400 nM
same,potency estimated from few doses,"PRKCA; compound concentrations:100 nM and 1000 nM (sheet 'Lestaurtinib' of Supplementary Table 1),run:Lestaurtinib_02443_R1,Plate:MR009",1990 nM
same,potency estimated from few doses,PRKCA; [1],2450 nM
same,potency estimated from few doses,PRKCA; [2],1720 nM
same,potency estimated from few doses,PRKCA; [5],1760 nM
same,potency estimated from few doses,PRKCA; [24],2320 nM
same,potency estimated from few doses,PRKX; [10],1490 nM
same,potency estimated from few doses,"PRKX; compound concentrations:100 nM and 1000 nM (sheet 'Lestaurtinib' of Supplementary Table 1),run:Lestaurtinib_02487_R2,Plate:MR012",2110 nM
same,potency estimated from few doses,"PRKX; compound concentrations:100 nM and 1000 nM (sheet 'Lestaurtinib' of Supplementary Table 1),run:Lestaurtinib_02487_R3,Plate:MR012",1350 nM
same,potency estimated from few doses,"PRKX; compound concentrations:100 nM and 1000 nM (sheet 'Lestaurtinib' of Supplementary Table 1),run:Lestaurtinib_02768_R1,Plate:MR028",2230 nM
same,potency estimated from few doses,"PRKX; compound concentrations:100 nM and 1000 nM (sheet 'Lestaurtinib' of Supplementary Table 1),run:Lestaurtinib_02802_R3,Plate:MR029",1970 nM
same,potency estimated from few doses,"RPS6KA3; compound concentrations:100 nM and 1000 nM (sheet 'Lestaurtinib' of Supplementary Table 1),run:Lestaurtinib_02339_R3,Plate:MR001",1510 nM
same,potency estimated from few doses,RPS6KA3; [15],1840 nM
same,potency estimated from few doses,RPS6KA3; [1],1650 nM
same,potency estimated from few doses,RPS6KA3; [2],1150 nM
same,potency estimated from few doses,"RPS6KA3; compound concentrations:100 nM and 1000 nM (sheet 'Lestaurtinib' of Supplementary Table 1),run:Lestaurtinib_02577_R1,Plate:MR016",1760 nM
same,potency estimated from few doses,RPS6KA3; [23],1530 nM
